Laboratory results as given in PubChem BioAssay AID488969 (Vanderbilt High Throughput Screening Facility, 2010).
The full ranking holds about 110,000 compounds; the median of “z-score” is about -0.1, and the highest 2% start at about 2. The list comes from a sample in which the highest values are over-represented; it also holds similar structures and randomly drawn compounds. The source made the active and inactive calls.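 The calls were made as follows: active = z-score in the third read window above 3 or below -3; inactive = the rest.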

Biological target: Metabotropic glutamate receptor 8 (Rattus norvegicus) (UniProt P70579)
Assay: mGluR8 Gi/Go-coupled signaling modulation – cell-based, rat, thallium flux, HTS, primary screen (AID 488969)
Details: HEK293 rat mGluR8, GIRK (G protein-gated inwardly rectifying potassium channel) thallium flux, FluoZin2; at 10 µM; stronger effect = higher value; submaximal glutamate (EC20) added with thallium

Sequence of Metabotropic glutamate receptor 8 (Rattus norvegicus) (P70579 whole entry, looked up): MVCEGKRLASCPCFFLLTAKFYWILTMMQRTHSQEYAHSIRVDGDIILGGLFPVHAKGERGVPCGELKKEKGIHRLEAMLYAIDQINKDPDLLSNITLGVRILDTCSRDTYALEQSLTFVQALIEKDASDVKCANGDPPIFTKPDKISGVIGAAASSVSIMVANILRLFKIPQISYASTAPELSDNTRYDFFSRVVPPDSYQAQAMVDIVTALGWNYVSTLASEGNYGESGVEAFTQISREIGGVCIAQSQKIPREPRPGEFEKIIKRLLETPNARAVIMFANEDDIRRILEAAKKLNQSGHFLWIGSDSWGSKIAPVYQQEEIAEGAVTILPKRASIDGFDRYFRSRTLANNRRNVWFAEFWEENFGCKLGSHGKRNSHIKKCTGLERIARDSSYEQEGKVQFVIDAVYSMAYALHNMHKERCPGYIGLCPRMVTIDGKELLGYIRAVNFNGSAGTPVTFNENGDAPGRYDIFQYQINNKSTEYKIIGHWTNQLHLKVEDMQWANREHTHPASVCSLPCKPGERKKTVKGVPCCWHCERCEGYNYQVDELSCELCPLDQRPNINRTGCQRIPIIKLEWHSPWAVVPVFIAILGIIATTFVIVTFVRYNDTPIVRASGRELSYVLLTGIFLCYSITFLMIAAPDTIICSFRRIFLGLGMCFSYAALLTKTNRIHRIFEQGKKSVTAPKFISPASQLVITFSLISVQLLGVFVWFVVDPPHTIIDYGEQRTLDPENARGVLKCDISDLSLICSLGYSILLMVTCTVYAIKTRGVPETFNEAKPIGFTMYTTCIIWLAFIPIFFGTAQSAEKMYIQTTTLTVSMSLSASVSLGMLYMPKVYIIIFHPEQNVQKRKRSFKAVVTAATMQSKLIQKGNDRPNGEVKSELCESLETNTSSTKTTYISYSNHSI

Row | Structure (SMILES) | z-score
1 | Cc1cccc(NC(=S)NC(=O)CCc2ccccc2)c1 | 2.74
2 | CCOc1ccc(N(CC(=O)N2CC=C(c3ccccc3)CC2)S(=O)(=O)c2c(C)noc2C)cc1 | -0.285
3 | CC(=O)Nc1ccc(SCC(=O)c2cc(C)n(CC(F)(F)F)c2C)cc1 | 0.0826
4 | N#Cc1cccc(NC(=O)c2ccccc2C(=O)O)c1 | -0.112
5 | CCN(CC)S(=O)(=O)c1ccc(/C=C/C(=O)Nc2ccc(F)c(F)c2F)cc1 | -0.0872
6 | CCCn1nc(-c2ccccc2)c2nc3ccccc3nc21 | 0.0864
7 | CC(/C=N/NC(=O)c1cc(-c2ccccc2)nc2ccccc12)=C\c1ccco1 | -0.0414
8 | Cc1[nH]n(-c2ccc([N+](=O)[O-])cc2)c(=O)c1N=Nc1nc2ccccc2s1 | 2.47
9 | COc1cc(C(=O)N(Cc2ccco2)Cc2cc3ccccc3[nH]c2=O)cc(OC)c1OC | -0.671
10 | S=C(NCC1CCCO1)Nc1ccc(Cl)cc1Cl (stereo not given) | 0.145
11 | CC1CCCCC12NC(=O)N(CC(=O)Nc1sc3c(c1C(N)=O)CCC3)C2=O (stereo not given) | 0.0207
12 | Cc1nc(NCCc2ccc(S(N)(=O)=O)cc2)c2c3c(sc2n1)CCC3 | -0.34
13 | COc1ccc(Nc2nc(C)cc(C)c2C#N)cc1OC | 6.74 (active)
14 | CCOC(=O)Cc1csc(NC(=O)c2ccc(Br)o2)n1 | 0.017
15 | O=C(O)CCC(=O)NC1CCCCC1 | -0.0259
16 | O=C(Nc1ccccc1)C(Cc1cccs1)c1nn[nH]n1 (stereo not given) | 0.0119
17 | CCc1nc(SCc2nnc(-c3ccc(C)cc3)o2)c2c(C)c(C)sc2n1 | 2.26
18 | COc1ccc(CCNC(=O)c2c(-c3ccccc3Cl)noc2C)cc1 | 0.099
19 | CCCC(=O)Nc1c(-c2ccc(OC)cc2)c(=O)c2ccccc2n1C | -0.253
20 | Cc1ccc(N2C(=O)c3ccccc3C2Nc2ccccc2)nc1 (stereo not given) | -0.424
21 | Cc1ccc(C)c(NC(=S)NNC(=O)c2csc(C)c2C)c1 | 2.09
22 | COC(=O)c1cnn(-c2cc(Oc3cccc(C)c3)ncn2)c1N | 0.309
23 | Cc1c(NC(=O)CCC2CCCCC2)c(=O)n(-c2ccccc2)n1C | 2.9
24 | CCCCNC(=S)Nc1ccccc1F | 0.54
25 | Cc1ccc2cc(CN(Cc3ccco3)C(=O)c3ccccc3)c(=O)[nH]c2c1C | -0.385
26 | Cc1ccc(NC(=O)COC(=O)c2ccc([N+](=O)[O-])s2)c(C)c1 | 0.229
27 | COc1ccc(C2=CC(=O)OC3(CCCCC3)O2)cc1 | -2.37

Row | Structure (SMILES) | z-score
28 | CCC(CC)c1nnc(NC(=O)c2cc(-c3ccccc3)nc3ccccc23)s1 | -0.847
29 | CC(C)c1ccc(S(=O)(=O)c2nnn3c2nc(N2CCCCC2)c2ccccc23)cc1 | -0.645
30 | Cc1ccc(-n2ncc3c(SCc4ccccc4)ncnc32)cc1 | 2.51
31 | S=C(NCc1ccncc1)Nc1cccc(Cl)c1 | -0.135
32 | O=C(OCc1nc2ccc(Cl)cc2n1CCO)c1ccc(O)cc1 | -0.133
33 | CC(C)Oc1ccc(Cc2cnc(N)nc2N)cc1 | 1.03
34 | O=C(Nc1nc(=S)ss1)c1ccc(Cl)cc1Cl | 4.46 (active)
35 | COc1ccc(-c2nnc(NC(=O)c3cc(Cl)ccc3Cl)o2)cc1 | 1.02
36 | COc1ccc(CNC(=O)C(NC(C)=O)C(=O)Nc2ccc(OC)cc2)cc1 (stereo not given) | -0.149
37 | CC(C)NC(=S)NC(=O)c1ccc(-c2ccccc2)cc1 | 0.201
38 | CC(=O)Nc1ccc(NC(=S)NC(=O)c2ccc([N+](=O)[O-])cc2)cc1 | -0.11
39 | O=C(C1CCCN(Cc2ccccc2)C1)N1CCCCC1 (stereo not given) | 0.122
40 | Cc1cc(O)c(C(C[N+](=O)[O-])c2ccc(Cl)cc2)c(=O)o1 (stereo not given) | 0.103
41 | Cc1c(C(=O)NCc2cccnc2)oc2ccc(S(=O)(=O)N3CCC4(CC3)OCCO4)cc12 | 5.95 (active)
42 | CCOC(=O)c1c(NC(=O)COc2cccc3c2CCN(CC)C3=O)sc2c1CCC2 | -0.925
43 | CCNC(=O)COc1ccc(Br)cc1Cl | 0.307
44 | N/C(=N\OC(=O)c1ccc(Cl)c(Cl)c1)c1cccnc1 | -0.145
45 | O=C(N/N=C/C=C/c1ccccc1)c1ccccc1Br | -0.846
46 | O=C(COc1cccnc1[N+](=O)[O-])Nc1cccc(S(=O)(=O)N2CCCCC2)c1 | -0.289
47 | COc1ccc(C)cc1NC(=O)CSc1nnc(-c2ccccn2)n1Cc1ccco1 | 0.359
48 | O=C(CCn1cccc1)Nc1cc(F)ccc1F | -0.224
49 | O=C(NC(=S)Nc1nc(-c2ccccc2)cs1)c1cccs1 | 1.03
50 | CSCCC(NS(=O)(=O)c1ccc2c(c1)oc(=O)n2C)C(=O)NC1CCCc2ccccc21 (stereo not given) | 0.148
51 | O=C(CCCSc1nc2ccccc2[nH]1)NCc1ccc(Cl)cc1 | -0.328
52 | COCCNC(=O)c1ccccc1-c1nc(-c2ccccc2OC)no1 | 0.0674
53 | O=C(COC(=O)CCC1CCCC1)Nc1ccc(Cl)cc1F | -0.306
54 | O=S(=O)(Nc1ccc2c(c1)OCCO2)c1ccc(F)cc1 | -0.102

Row | Structure (SMILES) | z-score
55 | CN(C)CCCNCCNC(=O)/C=N\O | -0.494
56 | CCOc1ccc(Cn2ccnc2CCl)cc1[N+](=O)[O-] | -0.00871
57 | N#CC(c1cccc(Cl)c1)c1ccc2c(C(F)(F)F)cc(C(F)(F)F)nc2n1 (stereo not given) | 10.5 (active)
58 | CCc1cc(C(=O)NNC(=S)Nc2cc(C)ccc2C)cs1 | 6.35 (active)
59 | O=C(CCC(=O)OCc1ccc(Br)cc1)Nc1ccccc1 | -0.0471
60 | CCN1CNC(=S)N(c2ccccc2OC)C1 | -0.242
61 | CCOC(=O)c1nc2cc3n(c(C)c-2c1C)C(C)C(C)=C3C (stereo not given) | -0.0669
62 | CCCCOC(=O)Nc1ccc(C(=O)OCCC)cc1 | 3.09 (active)
63 | Cc1ccc(C)c(NC(=S)NC(NC(=O)OCc2ccccc2)C(Cl)(Cl)Cl)c1 (stereo not given) | -0.108
64 | O=C(Nc1nnc(-c2ccc3c(c2)CCCC3)o1)c1ccc(Cl)cc1Cl | 15.6 (active)
65 | O=C(Oc1cccc2c(OC(=O)N3CCCC3)cccc12)N1CCCC1 | -0.117
66 | COc1ccc(/C=C/C(=O)NC(C)C)cc1Br | -0.339
67 | Cc1cc(C)c2c(c1)/C(=N/NC(=S)Nc1ccc(F)cc1)CCC2 | 2.6
68 | Cn1cccc1Cc1nnc(SCC(=O)N2CCN(c3ccccc3)CC2)n1-c1ccc(F)cc1 | -0.223
69 | CCCC(=O)Nc1ccc(Cl)c(NC(=O)C(C)(C)C)c1 | -0.219
70 | CC(C)C(=O)Nc1cccc(NC(=S)NC(=O)c2ccc([N+](=O)[O-])cc2)c1 | -0.0455
71 | CCOC(=O)c1ccc2ncc(C(=O)OCC)c(NCCN(C)C)c2c1 | -0.571
72 | Cn1c(=O)[nH]c2cc(Cl)cnc21 | 0.0453
73 | O=C(COc1ccccc1)Nc1nccs1 | 1.35
74 | CCS(=O)(=O)n1nc(-c2ccccc2)nc1NCc1ccco1 | 2.2
75 | O=[N+]([O-])c1cccnc1N1CCC(c2cc(-c3cccc(C(F)(F)F)c3)n[nH]2)CC1 | -0.378
76 | CCn1c(SCc2nc3ccccc3c(=O)[nH]2)nc2ccccc2c1=O | -0.672
77 | COc1ccc(CCNC(=O)COc2ccc(S(=O)(=O)NCC(C)C)cc2Cl)cc1OC | -0.464
78 | COc1cccc(N=C2SC(C(=O)Nc3ccccc3F)CC(=O)N2C)c1 (stereo not given) | -0.119
79 | CC(C)OCCCNC(=O)c1cccc(NC(=O)c2ccccc2)c1 | 2.99
80 | COc1ccc(Cl)cc1NC(=O)c1ccco1 | -0.426
81 | Cc1cccc(N(C(=O)c2csnn2)C(C(=O)NC(C)(C)C)c2ccncc2)c1 (stereo not given) | -0.134

Row | Structure (SMILES) | z-score
82 | Cc1[nH]n(-c2ccc([N+](=O)[O-])cc2)c(=O)c1C=NCCc1c(C)[nH]c2ccccc12 | -0.0759
83 | COc1ccc(Sc2cc(C(F)(F)F)nc(-c3ccccn3)n2)cc1 | -0.417
84 | CCn1c(SCC(=O)Nc2cccc(NC(C)=O)c2)nnc1C(C)C | -0.322
85 | CNC(=S)N1CCN(C(=O)c2ccco2)CC1 | 2.05
86 | CCC(=O)Nc1cccc(NC(=S)NC(=O)Cc2ccccc2)c1 | -0.281
87 | CC(C)Oc1cccc(C(=O)NC(=S)N2CCN(c3ccc(C(F)(F)F)cc3[N+](=O)[O-])CC2)c1 | 6.72 (active)
88 | COCCSc1ccccc1C(=O)NCc1ccco1 | 0.383
89 | CC(=O)Nc1ccc(S(=O)(=O)NNC(=O)c2cc3c4ccccc4n(C)c3s2)cc1 | -0.78
90 | COc1ccc(Nc2cc(C)nc3ccccc23)cc1 | 2.44
91 | Cc1c(NC(=O)/C(C#N)=C/c2cccs2)c(=O)n(-c2ccccc2)n1C | 0.559
92 | Cc1cc(C(=O)Nc2ccc(S(=O)(=O)Nc3onc(C)c3C)cc2)c(C)o1 | 0.0164
93 | CCOC(=O)C1=C(C)Nc2nc3ccccc3n2C1c1ccccc1 (stereo not given) | 0.0404
94 | COC(=O)COc1cccc(NC(=O)c2cccs2)c1 | -0.153
95 | CCOC(=O)Nc1sc2c(c1C(=O)OCC)CCC2 | 0.418
96 | NC(=S)NNC(=O)Nc1ccc(Cl)c(Cl)c1 | 0.243
97 | Cc1cc(C)n(-c2nc3ccccc3nc2Nc2ccc(CC(=O)O)cc2)n1 | 1.13
98 | COn1c(=O)c(-c2cccs2)[n+]([O-])c2ccccc21 | 1.16
99 | Clc1ccc(C2=C3CCCCn4c(-c5ccccc5)c[n+](c43)C2)cc1 | 0.498
100 | COc1ccc(N/C(C)=C2/C(=O)C(=O)N(CCO)C2c2ccc(Br)cc2)cc1 (stereo not given) | 5.05 (active)
101 | COc1cccc2sc(Nc3nc4ccc(NC(C)=O)cc4s3)nc12 | -0.147
102 | O=C(NC(=S)Nc1ccc(Br)cn1)c1cncc(Br)c1 | 0.371
103 | O=C(Nc1ccc(Cl)cc1)Nc1cccnc1 | 0.471
104 | COc1ccc(NC(=O)Nc2nnc(-c3ccccc3SCc3ccccc3)s2)cc1 | -0.158
105 | O=C(Nc1cccc(-c2nnc(-c3ccccc3)o2)c1)C1CCCO1 (stereo not given) | 3
